Assay results published in PubChem BioAssay (Tox21).
Results filed as inconclusive are left out. Where a call stands in place of a potency, no number is given. Active and inactive are the calls of the source. Unless noted, calls come from the whole dose curve; as a rule, active = well fitted curve in the direction sought with a large enough effect in the repeat runs; inconclusive = weak or mixed curves; inactive = no such curve, though single readings can be large; an effect the other way counts as inactive or inconclusive.

Key:
[1] = A CellTox Green Cytotoxicity Assay to monitor cytotoxicity in HepG2 cells - 24 hour (AID 1224878); note: nearly all actives have a fitted effect of over 45% in size
How it was run: (§1)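 HepG2, 600 cells/well premixed w/ CellTox Green; 5 h settle, 37 C/5% CO2; pintool cpd add (DMSO); 37 C, 40 h; fluorescence read at 0, 8, 16, 24, 32, 40 h.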

[2] = A CellTox Green Cytotoxicity Assay to monitor cytotoxicity in HepG2 cells - 40 hour (AID 1224879); note: nearly all actives have a fitted effect of over 40% in size
How it was run: as §1

[3] = qHTS RealTime-Glo MT Cell Viability Assay in HEK293 cells - 0 hour (AID 1224880); note: nearly all actives have a fitted effect of over 45% in size; note: potency is the fitted concentration of half-maximal effect
How it was run: (§2)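 Luminescence readout at each listed time point; HEK293, 600 cells/well, RealTime-Glo MT reagent added with cells; compounds pinned (23 nL in DMSO) after 5 h at 37 C; continuous culture at 37 C.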

[4] = A CellTox Green Cytotoxicity Assay to monitor cytotoxicity in HEK293 cells - 32 hour (AID 1224881); note: nearly all actives have a fitted effect of over 40% in size
How it was run: (§3)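 Read-out: fluorescence of a cell-impermeant cyanine dye staining DNA of dead cells, proportional to cytotoxicity. HEK293, 600 cells/well with reagent, compound (23 nL DMSO) added after 5 h; reads at 0, 8, 16, 24, 32, 40 h.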

[5] = A CellTox Green Cytotoxicity Assay to monitor cytotoxicity in HepG2 cells - 0 hour (AID 1224882); note: nearly all actives have a fitted effect of over 35% in size
How it was run: as §1

[6] = A CellTox Green Cytotoxicity Assay to monitor cytotoxicity in HepG2 cells - 32 hour (AID 1224883); note: nearly all actives have a fitted effect of over 50% in size
How it was run: as §1

[7] = A CellTox Green Cytotoxicity Assay to monitor cytotoxicity in HEK293 cells - 8 hour (AID 1224884); note: nearly all actives have a fitted effect of over 35% in size
How it was run: as §3

[8] = qHTS RealTime-Glo MT Cell Viability Assay in HepG2 cells - 16 hour (AID 1224885); note: nearly all actives have a fitted effect of over 50% in size
How it was run: (§4)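 Viability was tracked continuously by NanoLuc luminescence from prosubstrate reduced by living HepG2 cells, at successive time points over 40 h of compound exposure. Cells with reagent were preincubated 5 h at 37 °C before compound addition.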

[9] = qHTS RealTime-Glo MT Cell Viability Assay in HEK293 cells - 24 hour (AID 1224886); note: top concentration of the series differs between compounds; nearly all actives have a fitted effect of over 50% in size
How it was run: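 Viability tracked continuously by luminescence as live cells reduce a prosubstrate for NanoLuc; HEK293 cells preincubated 5 h, compound-treated at 37 C, and read at 0, 8, 16, 24, 32 and 40 h.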

[10] = qHTS RealTime-Glo MT Cell Viability Assay in HEK293 cells - 8 hour (AID 1224887); note: top concentration of the series differs between compounds; nearly all actives have a fitted effect of over 50% in size
How it was run: as §2

[11] = A CellTox Green Cytotoxicity Assay to monitor cytotoxicity in HEK293 cells - 16 hour (AID 1224888); note: nearly all actives have a fitted effect of over 35% in size
How it was run: as §3

[12] = qHTS RealTime-Glo MT Cell Viability Assay in HepG2 cells - 0 hour (AID 1224889); note: nearly all actives have a fitted effect of over 50% in size; note: potency is the fitted concentration of half-maximal effect
How it was run: as §4

[13] = A CellTox Green Cytotoxicity Assay to monitor cytotoxicity in HepG2 cells - 8 hour (AID 1224890); note: nearly all actives have a fitted effect of over 45% in size
How it was run: as §1

[14] = qHTS assay to identify small molecule antagonists of the estrogen receptor alpha (ER-alpha) signaling pathway using the BG1 cell line in the presence of 0.1 nM 17-beta-estradiol - cell viability counter screen (AID 1259241); note: nearly all actives have a fitted effect of over 40% in size
How it was run: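 Live-cell protease activity (CellTiter-Fluor fluorescence, 30 min) was read in the same wells after VM7Luc4E2 cells had been exposed to compounds with 0.1 nM 17beta-estradiol for 22 hr at 37C.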

[15] = qHTS assay to identify small molecule antagonists of the androgen receptor (AR) signaling pathway using the MDA cell line in the presence of 0.5 nM R1881 - cell viability counter screen (AID 1259242); note: nearly all actives have a fitted effect of over 45% in size
How it was run: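 Live-cell protease fluorescence, CellTiter-Fluor, 30 min at 37C. Cells: MDA-kb2, 3,000/well, preincubated 5 hr. Compounds plus 0.5 nM R1881 final, 16 hr, 37C, 0% CO2.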

[16] = target: Androgen receptor (Homo sapiens) (UniProt P10275); assay: qHTS assay to identify small molecule antagonists of the androgen receptor (AR) signaling pathway using the MDA cell line in the presence of 0.5 nM R1881 (AID 1259243); note: nearly all actives have a fitted effect of over 50% in size
How it was run: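 MDA-kb2, MMTV-luc (AR/GR elements); 3,000 cells/well; cpd + 0.5 nM R1881 final; 16 hr 37C, 0% CO2; ONE-Glo 30 min RT; luminescence.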

[17] = target: Estrogen receptor (Homo sapiens) (UniProt P03372); assay: qHTS assay to identify small molecule antagonists of the estrogen receptor alpha (ER-alpha) signaling pathway using the BG1 cell line in the presence of 0.1 nM 17-beta-estradiol (AID 1259244); note: nearly all actives have a fitted effect of over 50% in size
How it was run: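 Luminescence after ONE-Glo (30 min, room temperature) measured ERE-luciferase activity in VM7Luc4E2 cells treated 22 h with compound and 0.1 nM final 17beta-estradiol as stimulator.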

[18] = qHTS assay to identify small molecule HDAC inhibitors (AID 1259364)
How it was run: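 HCT-116 (wild type), 1,500 cells/well, overnight; compound 2 hr 37C 5% CO2; HDAC-Glo I/II reagent 30 min RT; luminescence readout.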

[19] = qHTS assay to identify small molecule HDAC inhibitors - cell viability counter screen (AID 1259365)
How it was run: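 HCT-116 (wild type), 1,500 cells/well, overnight 37C/5% CO2; compound in DMSO 2hr; CellTiter-Glo 30min RT; luminescence read.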

[20] = qHTS assay to identify small molecule phospholipidosis (PLD) inducers (AID 1259344; active = well fitted curve in the direction sought with a large enough effect; an effect the other way counts as inactive or inconclusive)
How it was run: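 After 4 h attachment on collagen I, HepG2 cells were dosed with compound alongside LipidTOX Red, kept 24 h at 37 C, fixed, and imaged for lamellar phospholipid pits.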

Androgen receptor (Homo sapiens), sequence (P10275 whole entry, looked up): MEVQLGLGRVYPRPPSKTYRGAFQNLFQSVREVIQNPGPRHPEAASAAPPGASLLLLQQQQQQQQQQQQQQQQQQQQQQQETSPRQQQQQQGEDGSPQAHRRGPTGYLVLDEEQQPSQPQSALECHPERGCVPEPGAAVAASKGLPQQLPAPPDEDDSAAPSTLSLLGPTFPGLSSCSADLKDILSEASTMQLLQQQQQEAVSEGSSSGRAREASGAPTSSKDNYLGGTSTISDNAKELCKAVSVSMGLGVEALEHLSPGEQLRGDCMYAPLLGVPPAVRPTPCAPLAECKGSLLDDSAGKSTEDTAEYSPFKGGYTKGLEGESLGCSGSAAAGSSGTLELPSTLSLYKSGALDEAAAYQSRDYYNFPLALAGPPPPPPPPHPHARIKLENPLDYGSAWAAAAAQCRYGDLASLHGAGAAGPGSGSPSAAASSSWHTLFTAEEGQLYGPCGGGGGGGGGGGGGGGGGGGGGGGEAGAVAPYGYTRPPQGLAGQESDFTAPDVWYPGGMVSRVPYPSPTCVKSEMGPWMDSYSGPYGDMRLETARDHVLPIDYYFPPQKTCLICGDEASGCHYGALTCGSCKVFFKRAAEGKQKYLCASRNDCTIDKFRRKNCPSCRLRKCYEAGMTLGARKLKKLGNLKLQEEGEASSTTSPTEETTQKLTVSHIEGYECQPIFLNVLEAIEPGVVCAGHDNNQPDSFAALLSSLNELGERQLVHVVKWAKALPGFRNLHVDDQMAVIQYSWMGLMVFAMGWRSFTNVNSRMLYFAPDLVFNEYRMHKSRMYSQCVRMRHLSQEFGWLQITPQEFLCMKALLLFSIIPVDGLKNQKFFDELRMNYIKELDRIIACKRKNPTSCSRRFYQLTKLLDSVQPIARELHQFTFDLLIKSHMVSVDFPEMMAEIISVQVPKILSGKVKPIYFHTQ
Estrogen receptor (Homo sapiens), sequence (P03372 whole entry, looked up): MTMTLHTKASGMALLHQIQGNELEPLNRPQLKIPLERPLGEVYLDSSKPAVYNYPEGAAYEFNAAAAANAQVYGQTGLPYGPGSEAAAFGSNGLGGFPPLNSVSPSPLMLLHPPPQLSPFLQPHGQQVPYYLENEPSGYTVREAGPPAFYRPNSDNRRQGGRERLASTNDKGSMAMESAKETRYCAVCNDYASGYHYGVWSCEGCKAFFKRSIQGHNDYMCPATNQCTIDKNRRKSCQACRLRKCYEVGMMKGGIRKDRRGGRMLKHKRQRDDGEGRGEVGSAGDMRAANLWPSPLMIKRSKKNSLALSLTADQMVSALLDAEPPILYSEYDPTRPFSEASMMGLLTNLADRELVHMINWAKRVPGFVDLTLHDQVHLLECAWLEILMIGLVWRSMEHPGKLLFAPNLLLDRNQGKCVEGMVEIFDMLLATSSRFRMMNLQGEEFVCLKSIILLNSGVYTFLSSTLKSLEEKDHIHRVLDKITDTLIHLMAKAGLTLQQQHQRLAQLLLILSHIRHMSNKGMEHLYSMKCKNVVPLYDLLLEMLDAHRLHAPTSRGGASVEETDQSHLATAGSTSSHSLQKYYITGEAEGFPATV

N#Cc1cc(NC(=O)C(=O)O)c(Cl)c(NC(=O)C(=O)O)c1
Potency [1]: inactive | Potency [2]: inactive | Potency [3]: inactive | Potency [4]: inactive | Potency [5]: inactive | Potency [6]: inactive | Potency [7]: inactive | outcome [8]: inactive | outcome [9]: inactive | outcome [10]: inactive | Potency [11]: inactive | Potency [12]: inactive | Potency [13]: inactive | outcome [14]: inactive | outcome [15]: inactive | Potency [16]: inactive | outcome [17]: inactive | Potency [18]: inactive | outcome [19]: inactive

CCN1CCN(C(=O)N[C@@H](C(=O)N[C@@H]2C(=O)N3C(C(=O)O)=C(CSc4nnnn4C)CS[C@H]23)c2ccc(O)cc2)C(=O)C1=O
Potency [1]: inactive | Potency [2]: inactive | Potency [3]: inactive | Potency [4]: inactive | Potency [5]: inactive | Potency [6]: inactive | Potency [7]: inactive | outcome [8]: inactive | outcome [9]: inactive | outcome [10]: inactive | Potency [11]: inactive | Potency [12]: inactive | Potency [13]: inactive | outcome [14]: inactive | outcome [15]: inactive | outcome [17]: inactive | Potency [20]: inactive | Potency [18]: inactive | outcome [19]: inactive

CCC(=O)OCCOc1ccccc1
Potency [1]: inactive | Potency [2]: inactive | Potency [3]: inactive | Potency [4]: inactive | Potency [5]: inactive | Potency [6]: inactive | Potency [7]: inactive | outcome [8]: inactive | outcome [9]: inactive | outcome [10]: inactive | Potency [11]: inactive | Potency [12]: inactive | Potency [13]: inactive | outcome [14]: inactive | outcome [15]: inactive | outcome [17]: inactive | Potency [18]: inactive | outcome [19]: inactive

CCCCN(CCCC)CCCCCCN(CCCC)CCCC
Potency [1]: inactive | Potency [2]: inactive | Potency [3]: inactive | Potency [4]: inactive | Potency [5]: inactive | Potency [6]: inactive | Potency [7]: inactive | outcome [8]: inactive | outcome [9]: inactive | outcome [10]: inactive | Potency [11]: inactive | Potency [12]: inactive | Potency [13]: inactive | outcome [14]: inactive | outcome [15]: inactive | outcome [17]: inactive | outcome [19]: inactive

Cc1ccc2cccnc2c1
Potency [1]: inactive | Potency [2]: inactive | Potency [3]: inactive | Potency [4]: inactive | Potency [5]: inactive | Potency [6]: inactive | Potency [7]: inactive | outcome [8]: inactive | outcome [9]: inactive | outcome [10]: inactive | Potency [11]: inactive | Potency [12]: inactive | Potency [13]: inactive | outcome [14]: inactive | outcome [15]: inactive | Potency [16]: inactive | outcome [17]: inactive | Potency [18]: inactive | outcome [19]: inactive

OCCC(F)(F)C(F)(F)C(F)(F)C(F)(F)C(F)(F)C(F)(F)F
Potency [1]: inactive | Potency [2]: inactive | Potency [3]: inactive | Potency [4]: inactive | Potency [5]: inactive | Potency [6]: inactive | Potency [7]: inactive | outcome [8]: inactive | outcome [9]: inactive | outcome [10]: inactive | Potency [11]: inactive | Potency [12]: inactive | Potency [13]: inactive | outcome [14]: inactive | outcome [15]: inactive | outcome [17]: inactive | outcome [19]: inactive

Cc1ccc(N)nc1
Potency [1]: inactive | Potency [2]: inactive | Potency [3]: inactive | Potency [4]: inactive | Potency [5]: inactive | Potency [6]: inactive | Potency [7]: inactive | outcome [8]: inactive | outcome [9]: inactive | outcome [10]: inactive | Potency [11]: inactive | Potency [12]: inactive | Potency [13]: inactive | outcome [14]: inactive | outcome [15]: inactive | Potency [16]: inactive | outcome [19]: inactive

Cc1ccc(NC(N)=O)cc1
Potency [1]: inactive | Potency [2]: inactive | Potency [3]: inactive | Potency [4]: inactive | Potency [5]: inactive | Potency [6]: inactive | Potency [7]: inactive | outcome [8]: inactive | outcome [9]: inactive | outcome [10]: inactive | Potency [11]: inactive | Potency [12]: inactive | Potency [13]: inactive | outcome [14]: inactive | outcome [15]: inactive | outcome [17]: inactive | Potency [18]: inactive | outcome [19]: inactive

CC(=O)OCC(=O)[C@@]1(O)CC[C@H]2[C@@H]3CCC4=CC(=O)C=C[C@]4(C)[C@H]3[C@@H](O)C[C@@]21C
Potency [1]: inactive | Potency [2]: inactive | Potency [3]: 21.3 µM (active) | Potency [4]: inactive | Potency [5]: inactive | Potency [6]: inactive | Potency [7]: inactive | outcome [8]: inactive | outcome [9]: inactive | outcome [10]: inactive | Potency [11]: inactive | Potency [12]: 10.7 µM (active) | Potency [13]: inactive | outcome [14]: inactive | outcome [15]: inactive | outcome [17]: inactive | Potency [20]: inactive | Potency [18]: inactive | outcome [19]: inactive

CCOC(=O)[C@H](CCc1ccccc1)N[C@H]1CS[C@H](c2cccs2)CN(CC(=O)O)C1=O
Potency [1]: inactive | Potency [2]: inactive | Potency [3]: inactive | Potency [4]: inactive | Potency [5]: inactive | Potency [6]: inactive | Potency [7]: inactive | outcome [8]: inactive | outcome [9]: inactive | outcome [10]: inactive | Potency [11]: inactive | Potency [12]: inactive | Potency [13]: inactive | outcome [14]: inactive | outcome [15]: inactive | Potency [16]: inactive | outcome [17]: inactive | Potency [20]: inactive | outcome [19]: inactive

BrCCOc1ccccc1
Potency [1]: inactive | Potency [2]: inactive | Potency [3]: inactive | Potency [4]: inactive | Potency [5]: inactive | Potency [6]: inactive | Potency [7]: inactive | outcome [8]: inactive | outcome [9]: inactive | outcome [10]: inactive | Potency [11]: inactive | Potency [12]: inactive | Potency [13]: inactive | outcome [14]: inactive | outcome [15]: inactive | outcome [17]: inactive | Potency [18]: inactive | outcome [19]: inactive

CC(=O)/C=C/C=C1/C2CCC(C2)C1(C)C (stereo unspecified)
Potency [1]: inactive | Potency [2]: inactive | Potency [3]: inactive | Potency [4]: inactive | Potency [5]: inactive | Potency [6]: inactive | Potency [7]: inactive | outcome [8]: inactive | outcome [9]: inactive | outcome [10]: inactive | Potency [11]: inactive | Potency [12]: inactive | Potency [13]: inactive | outcome [14]: inactive | outcome [15]: inactive | Potency [16]: inactive | outcome [17]: inactive | Potency [18]: inactive | outcome [19]: inactive

O=C(O)CCCCCCCCCC(=O)O
Potency [1]: inactive | Potency [2]: inactive | Potency [3]: inactive | Potency [4]: inactive | Potency [5]: inactive | Potency [6]: inactive | Potency [7]: inactive | outcome [8]: inactive | outcome [9]: inactive | outcome [10]: inactive | Potency [11]: inactive | Potency [12]: inactive | Potency [13]: inactive | outcome [14]: inactive | outcome [15]: inactive | Potency [16]: inactive | outcome [17]: inactive | Potency [18]: inactive | outcome [19]: inactive

CC/C=C/CCCCCCCCCCOC(C)=O
Potency [1]: inactive | Potency [2]: inactive | Potency [3]: inactive | Potency [4]: inactive | Potency [5]: inactive | Potency [6]: inactive | Potency [7]: inactive | outcome [8]: inactive | outcome [9]: inactive | outcome [10]: inactive | Potency [11]: inactive | Potency [12]: inactive | Potency [13]: inactive | outcome [14]: inactive | outcome [15]: inactive | outcome [17]: inactive | Potency [18]: inactive | outcome [19]: inactive
